PubChem BioAssay AID1259422 (The Scripps Research Institute Molecular Screening Center, 2018)
Screen size: about 640,000 compounds; about 9,300 (1.5%) were called active. The sample holds actives, similar compounds and a random draw of the others, so the mix is not that of the screen. Values without a mark were called inactive. No stated cut-off is given here; in the data, active means inhibition above about 32%; inactive means the rest.

Assay: TEAD-YAP interaction inhibition, primary screen, TEAD-YAP interaction inhibitor project, luminescence, HEK-TIYL cells (AID 1259422);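 further: 0% = median of test compound wells and 100% = reference inhibitor wells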
Settings: TEAD-Gal4/YAP UAS-luciferase luminescence, at 9.12 µM, stronger effect = higher value
For `Cc1csc(=Nc2ccccc2)n1C1CCCC1`, the inhibition was -5.23%.
`CC(C)=NOC(=O)CCS(=O)(=O)c1nc(-c2cccs2)cc(C(F)(F)F)n1` showed an inhibition of -33.7%.
Work on `O=C(NCC1CCCO1)c1ncoc1-c1cccc(Cl)c1` (centres undefined) yielded an inhibition of -34.8%.
Work on `COc1ccc(C(=O)N/N=C(\C)CC(=O)Nc2ccccc2)c(OC)c1` yielded an inhibition of -36.2%.
Molecule `O=C(Nc1ccc(N2CCC(N3CCN(CCO)CC3)CC2)cc1)c1cccc(Cl)c1` has an inhibition of -1.49%.
With `O=C(NCc1cccnc1)C1CCCN(S(=O)(=O)c2ccc3[nH]c(=O)ccc3c2)C1` (centres undefined) the inhibition was 6.17%.
`CCOC(=O)N1CCC(NC(=O)C2CC23CCN(CC2CC=CCC2)CC3)CC1` (centres undefined) showed an inhibition of 11.9%.
`CCOC(=O)c1cc(S(=O)(=O)NCc2ccc(Cl)cc2)cn1C` showed an inhibition of 2.16%.
For `CC(=O)Nc1ccc(Nc2nc(Nc3ccc(-n4ccnc4)cc3)nc3c2ncn3-c2ccsc2)cc1`, the inhibition was 24.8%.
In the case of `CCc1ccc(NC(=O)c2ncn[nH]2)cc1`, the inhibition is reported as 47.9% (active).
`O=C(COc1ccccc1)N1CCN(c2ccccc2F)CC1` showed an inhibition of 0.47%.
Molecule `NC(=O)C(C(N)=O)C1OC(=O)C(Cl)=C1Cl` (centres undefined) has an inhibition of 0.04%.
For `N#Cc1ccc(C(=O)Nc2ccc(Cc3ccncc3)cc2)c(F)c1`, the inhibition was 55.3% (active).
In the case of `CC(C)N1CCC(N2CCN(Cc3nc(-c4ccccc4)cs3)CC2CCO)CC1` (centres undefined), the inhibition is reported as -5.11%.
Molecule `Cc1cc(/C=C2/SC(=O)N(C)C2=O)c(C)n1-c1ccc(I)cc1` has an inhibition of -24.8%.
For `O=C(NCC1CCC2(CCN(Cc3ccccc3)CC2)O1)c1ccc(F)c(Cl)c1` (centres undefined), the inhibition was -14.8%.
In the case of `c1ccc(-c2cc(NCCCn3ccnc3)nc(-c3ccccn3)n2)nc1`, the inhibition is reported as 54.3% (active).
For `CNC(=O)c1ccccc1Nc1nc(Nc2ccc(-n3cnc(-c4ccc(C)nc4)n3)cc2)ncc1Cl`, the inhibition was 8.52%.
In the case of `CCOC(=O)c1c(-c2cccc3ccccc23)csc1NC(=O)/C=C/C(=O)O`, the inhibition is reported as 33.5% (active).
In the case of `CCCn1nnnc1NC(=S)NC(=O)c1cc2ccccc2o1`, the inhibition is reported as 35.9% (active).
`Fc1ccc(C2=Nc3ccc(F)cc3C(C3CC3)=NN2)cc1` gave an inhibition of -2.31%.
Molecule `Cc1ccc(-c2cncc(-c3cc(NCc4ccco4)nc(C)n3)c2)cc1` has an inhibition of -4.33%.
For `COc1ccc(NS(=O)(=O)c2cc(NC(=O)CCCNC(N)=O)ccc2OC)cc1`, the inhibition was 5.83%.
With `O=C(NCCOc1ccccc1)c1cnc(N2CCCC2CO)s1` (centres undefined) the inhibition was 81.8% (active).
Work on `COc1ccc2nc3c(nc2c1)C(=O)c1ccccc1C3=O` yielded an inhibition of -19.6%.
For `O=S(=O)(c1ccc2ccccc2c1)N1CCSC1c1ccc2c3c(cccc13)CC2` (centres undefined), the inhibition was -6.22%.
`Cc1c(C(=O)N2CCN(c3ccc(F)cc3)CC2)sc2ncnc(N(C)c3ccccc3)c12` showed an inhibition of 6.56%.
For `O=[N+]([O-])C1CS(=O)(=O)C=C1N(Cc1ccccc1)c1ccccc1` (centres undefined), the inhibition was 39.5% (active).
For `COc1ccc(CNCc2c(C(=O)O)[nH]c3ccccc23)cc1`, the inhibition was -5.51%.
`CCOc1cc2c(cc1OCC)C(c1cc(OC)ccc1OC)NCC2` (centres undefined) gave an inhibition of 6.48%.
For `COc1ccc(/C=C2/SC(=O)N(CCCC(=O)Nc3ccc(C(=O)O)cc3)C2=O)cc1`, the inhibition was 80.5% (active).
With `CN(CCO)c1ccc(/C=N/Nc2nncc3ccccc23)cc1` the inhibition was 76.3% (active).
`COc1ccc(-c2nc(Nc3ccc(C)c(F)c3)c3ccccc3n2)cc1OC` gave an inhibition of -0.35%.
With `O=C(Cc1cc(=O)[nH]c(=O)[nH]1)NCCCc1ccccc1` the inhibition was -5.86%.
For `CC(=O)Nc1ccc(Nc2nc(N3CCN(c4ccccn4)CC3)nc3c2ncn3-c2ccsc2)cc1`, the inhibition was 19.9%.
Work on `Cc1ccccc1-n1c(SCC#N)nc2c(sc(=S)n2-c2ccccc2C)c1=O` yielded an inhibition of -17.8%.
In the case of `O=C(CN1C(=O)COc2ccc(Cl)cc21)Nc1ccccc1F`, the inhibition is reported as 3.36%.
`CCOc1ccccc1C1C(C#N)=C(N)Oc2ccc3ccccc3c21` (centres undefined) showed an inhibition of -6.22%.
For `COc1ccccc1C(=O)Nc1nc(C)cs1`, the inhibition was 80.1% (active).
`CCN(CC)C(=O)C1CCCN(c2ncnc3c2c(-c2ccccc2)cn3-c2cccc(Cl)c2)C1` (centres undefined) showed an inhibition of -12.8%.
With `COc1ccc(-n2nc(C(=O)N3CCN(C)CC3)c3ccccc3c2=O)c(OC)c1` the inhibition was 3.03%.
For `Cn1c(=O)n(CC(=O)Nc2ccc(F)cc2)c(=O)c2ccccc21`, the inhibition was 14%.
In the case of `COc1cccc(/C=N/N2CCN(Cc3ccc(C)cc3)CC2)c1`, the inhibition is reported as -0.53%.
For `O=C(NCc1ccccc1)C1CC12CCN(C(=O)Cc1ccsc1)CC2` (centres undefined), the inhibition was -4.7%.
Work on `CCCn1c(NCCO)nc2c1c(=O)n(C)c(=O)n2C` yielded an inhibition of 15.2%.
`Cn1c(/N=C/c2nc(-c3cccc4ccccc34)oc2O)nc2ccccc21` gave an inhibition of -6.43%.
With `CCN1CCN(C(=O)c2sc3nc(C)nc(N4CCN(c5ccccn5)CC4)c3c2C)CC1` the inhibition was -1.03%.
`COc1ccc(-c2csc(N3CCC(C)CC3)n2)cc1` showed an inhibition of -61.1%.
Molecule `COCCNC(=O)/C(C#N)=C/c1ccc(N2CCOCC2)cc1` has an inhibition of -20.6%.
In the case of `CCc1nc2nonc2c2nc3ccccc3n12`, the inhibition is reported as -7.01%.
`Cc1cccc(Cn2c(NCc3ccc4c(c3)OCO4)nc3c2c(=O)n(C)c(=O)n3C)c1` showed an inhibition of 3.24%.
Work on `Cc1occc1C(=O)Nc1ccc(NC(=O)c2ccoc2C)cc1` yielded an inhibition of -68.2%.
`CC1CCN(S(=O)(=O)c2cc(C(=O)Oc3cccc(NC(=O)c4ccccc4)c3)c(Cl)cc2Cl)CC1` gave an inhibition of -2.37%.
For `CN1CCN(C(=O)c2ccc(-c3ccc(C(=O)NCCOc4ccccc4)s3)cc2)CC1`, the inhibition was -10.2%.
For `COc1ccccc1N1CCN(C(=O)CSc2nc3ccccc3c(=O)n2Cc2cccs2)CC1`, the inhibition was -7.66%.
`O=C(Nc1ccc(F)c(F)c1)c1ccc(N2CC3CC(C2)c2cccc(=O)n2C3)c(NC(=O)c2cccc(C(F)(F)F)c2)c1` (centres undefined) gave an inhibition of -14.9%.
Molecule `COc1ccc([N+](=O)[O-])cc1C1=N/C(=C/c2ccc(C(C)C)cc2)C(=O)O1` has an inhibition of 1.78%.
In the case of `Cc1cnc(CNc2cc(-c3cncc(-c4ccc(F)cc4)c3)nc(C)n2)cn1`, the inhibition is reported as 33% (active).
Molecule `O=C1CCC(=O)N1c1ccc(-c2nc3scc(-c4cccs4)c3c(=O)o2)cc1` has an inhibition of -7.68%.
`CN(C(=O)Cn1nc2c3ccccc3nc(C3CC3)n2c1=O)C1CCCCC1` gave an inhibition of -4.4%.
In the case of `COc1cccc(/C=C/C(=O)c2ccc3c(c2)OCCO3)c1`, the inhibition is reported as -34.3%.
In the case of `Cc1cc(C)n2nc(SCC(=O)NCCCN3CCCC3=O)nc2n1`, the inhibition is reported as 6.95%.
In the case of `O=C(N/N=C\c1ccc([N+](=O)[O-])c(O)c1)c1ccc2c(c1)OCO2`, the inhibition is reported as 42.6% (active).
In the case of `COc1ccc(Cn2c(NCCO)nc3c2c(=O)n(C)c(=O)n3C)cc1`, the inhibition is reported as 40.8% (active).
`Nc1nc2nonc2nc1Nc1ccccc1` showed an inhibition of 10.4%.
For `CC1CCN(C2=C(NC3CCCC3)C(=O)c3ccccc3C2=O)CC1`, the inhibition was 51.5% (active).
`CCOc1ccc(S(=O)(=O)NCCOc2ccc(F)cc2)c(OCC)c1` gave an inhibition of 10.6%.
Work on `CC(=O)Nc1ccc(NC(=O)C(=O)NCc2ccc(F)cc2)cc1` yielded an inhibition of 0.35%.
With `CCOC(=O)c1ccccc1NS(=O)(=O)c1ccc(OC)cc1` the inhibition was 46.5% (active).
For `CCOC(=O)CC(=O)CSc1nc2c(sc(=S)n2-c2ccc(Cl)c(C)c2)c(=O)n1-c1ccccc1OC`, the inhibition was 0.42%.
`CN1C(C)(C)CC(N(C)S(C)(=O)=O)CC1(C)C` showed an inhibition of -1.45%.
For `c1ccc(Cn2nnc3c(N4CCCCC4)ncnc32)cc1`, the inhibition was -2.04%.
`Cc1cc(Nc2nc3ccccc3n3nnnc23)n(-c2ccc([N+](=O)[O-])cc2)n1` showed an inhibition of 29.3%.
Work on `CCOC(=O)c1cnc2c(Cl)c(Cl)ccc2c1NCCN(C)C` yielded an inhibition of -5.54%.
For `c1ccc(CNc2nc(N3CCN(c4ccccn4)CC3)nc3c2ncn3-c2ccsc2)cc1`, the inhibition was -1.71%.
In the case of `COc1cccc(OC)c1C(=O)Nc1ccc(C)cc1`, the inhibition is reported as -5.7%.
Work on `Cn1nnc2c(N3CCN(CC(=O)Nc4ccccc4F)CC3)ncnc21` yielded an inhibition of 3.56%.
In the case of `CCN(CC)S(=O)(=O)c1ccc2nc(NC(=O)CC(C)C)sc2c1`, the inhibition is reported as 42.2% (active).
`Cc1cc(Nc2ccccc2Cl)n2nc(C)nc2n1` gave an inhibition of -1.89%.
Work on `Cn1nccc1Nc1cc(Nc2ccc(N3CCOCC3)cc2)ncn1` yielded an inhibition of 2.78%.
With `CCOC(=O)N1CCc2c(sc(NC(=O)c3ccc([N+](=O)[O-])s3)c2C#N)C1` the inhibition was 3.38%.
For `N#CCCNc1ncc(-c2ccc(Cl)cc2)cn1`, the inhibition was -8.87%.
In the case of `CC(C)Cn1c(C2CC(=O)N(c3ccccc3)C2)nc2ccccc21` (centres undefined), the inhibition is reported as 3.79%.
In the case of `COc1ccc(-c2cn3ccc(C)cc3n2)cc1`, the inhibition is reported as 90.6% (active).
`COc1cc(C2C(C#N)=C(N)Oc3n[nH]c(-c4cc(OC)c(OC)c(OC)c4)c32)ccc1OC(=O)N1CCOCC1` (centres undefined) gave an inhibition of 12.5%.
For `O=C1/C(=C/c2ccc(-c3ccc([N+](=O)[O-])cc3)o2)C=C(c2ccccc2)N1c1cccc(Br)c1`, the inhibition was 5.51%.
Work on `Nc1c(C(=O)N2CCCCC2)sc2nc3c(cc12)CCC3` yielded an inhibition of -59.9%.
For `CC(C)n1cnc2c(NCCc3ccc(O)cc3)nc(Nc3cnccn3)nc21`, the inhibition was 36.5% (active).
For `COCCNC(=O)c1ccc2c(c1)ncn2-c1ccc(C)c(Cl)c1`, the inhibition was -17.5%.
`O=C(Nc1cccc(N2CCC(NCCc3ccco3)CC2)c1)c1ccncc1` showed an inhibition of -5.63%.
Work on `C/C=C/c1ccc(Oc2ccc([N+](=O)[O-])c3cnccc23)c(OC)c1` yielded an inhibition of -0.05%.
Molecule `O=C(N/N=C/c1ccc([N+](=O)[O-])o1)c1cccc(F)c1` has an inhibition of -23.7%.
In the case of `O=C(Nc1cccc(O)c1)c1ccc(-c2ccccc2)cc1`, the inhibition is reported as 83.8% (active).
In the case of `COc1ccc2cc(C)c3nn(CN4CCOCC4)c(=O)n3c2c1`, the inhibition is reported as 1.32%.
